# TRPM1 prom inh = MITF TRPM1 promoter inhibition in SK-MEL-5 cells | SK-MEL-5 TRPM1 promoter luciferase, 24 h | inhibition, % at 12.5 µM | 330,000 tested, 0.83% active | AID 488899;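 active = mean inhibition across replicates of 60% or more, whatever share of single replicates reaches that level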
# Peg3 prom inh-1 = reduces Peg3 promoter-driven luciferase expression in HeLa; AID 588405; inhibition, % at 20 µM; 360,000 tested, 1.7% active; HeLa PEG-Prom luciferase reporter, luminescence, overnight;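 active = inhibition of at least 50% at 20 µM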
# EBV LMP1 NFkB = reduces LMP1-driven NF-kappaB luciferase signal; AID 504558; inhibition, % at 12.5 µM; 350,000 tested, 0.69% active; LMP1-induced NF-kappaB luciferase reporter cells, luminescence; in the data active = inhibition above about 41%
# Shn3 inh set2 = Schnurri-3 reporter inhibition in Clone20 osteoblasts. Clone20 osteoblast Shn3 3'UTR firefly luciferase, 24 h. inhibition, % at 12.5 µM. 360,000 tested, 0.52% active;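 active = mean inhibition of at least 75% with every replicate also reaching 75%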
# TWEAK-Fn14 inh = blocks TWEAK-Fn14 interaction in a reporter cell assay; TWEAK-stimulated Fn14 reporter cells, luciferase luminescence, 8 h; inhibition, % at 10 µM; 360,000 tested, 2% active; AID 1159606; in the data active = inhibition above about 50%
# TROY NFkB inh = blocks TROY-dependent signaling in reporter cells; Q293 LMP1-TROYcd NF-kB luciferase reporter, 4 h; 360,000 tested, 0.98% active; AID 1347056; inhibition, % at 10 µM;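 active = compounds whose plate-normalised and pattern-corrected inhibition of the luciferase reporter signal at the single screening dose is 50% or more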
# Peg3 prom inh-2 = Peg3 promoter inhibition confirmation; inhibition, % at 20 µM; AID 602417; 1,300 tested, 84% active; shares compounds with Peg3 prom inh-1; HeLa PEG-Prom luciferase reporter, luminescence, overnight;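 active = at 20 µM dose, 40% or more inhibition averaged across four replicates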
# A number is an active result; i = inactive; nt = no result shown. Most compounds without a hit are left out; they make up all but 4.1% or so of the library.
SMILES,TRPM1 prom inh,Peg3 prom inh-1,EBV LMP1 NFkB,Shn3 inh set2,TWEAK-Fn14 inh,TROY NFkB inh,Peg3 prom inh-2
CCOc1ccccc1NC(=O)c1oc2ccccc2c1NC(=O)C1CCCO1 (centres undefined),i,74,i,i,i,i,i
COc1ccc2c(c1)C=C([C@@H]1C[C@H]3CN(c4ccccc4)C(=O)[C@]34CCCN14)CO2,i,71,i,i,i,i,53
CC1CCCCN1CCNC(=O)c1ccc2c(=O)n(Cc3ccc(Cl)cc3)c(=S)[nH]c2c1 (centres undefined),i,102,i,i,i,i,98
COc1cccc(N(CC(=O)NC(C)(C)C)C(=O)C2CSC(=O)C2)c1 (centres undefined),i,i,i,i,i,i,nt
Cn1cc(CN2CCCC(C(=O)Nc3ccc(-c4cccc(F)c4)cc3)C2)cn1 (centres undefined),i,52.6,i,i,i,i,76.6
CC1CCc2cc(F)ccc2N1C(=O)CSc1nnc2c(n1)[nH]c1ccc(F)cc12 (centres undefined),i,99.8,i,i,i,i,i
COc1ccc(Cc2c(-c3ccco3)nc3ccc(Cl)cn23)c(C)c1,nt,i,nt,i,i,i,nt
CCCC[C@@H]1CCCO[C@@](C(=O)NCc2ccc(C)o2)(C(F)(F)F)C1,i,i,i,i,i,i,nt
Cc1nc2ccccc2c2oc(C(=O)N3CC(C)CC(C)C3)cc12 (centres undefined),i,i,i,i,i,i,nt
C[C@@H]1CCCCO[C@H](CN(C)C(=O)Nc2ccccc2)[C@@H](C)CN([C@H](C)CO)C(=O)c2cc(NS(=O)(=O)c3cn(C)cn3)ccc2O1,nt,i,i,i,i,i,nt
O=C(NNC(=O)c1cccnc1SCc1cccc([N+](=O)[O-])c1)c1ccccn1,i,55,i,96,i,i,70
Cn1cccc1-c1cc(C(=O)N/N=C/c2cc(Br)ccc2O)[nH]n1,62.0,58.2,i,i,i,i,62.4
CN(C)CCNC(=O)c1cccc2nc3cccc(F)c3nc12,76.6,105.0,i,90.7,i,i,98.5
Cc1ccc(S(=O)(=O)N(C(=O)c2ccncc2)c2ccc(OC(=O)c3ccncc3)cc2)cc1,i,i,i,i,i,i,nt
O=C(CCc1nnc2ccc(NCc3ccccc3)nn12)NC1CCCC1,i,i,i,i,i,i,nt
CCCC(=O)NC(c1ccccc1)c1ccc2cccnc2c1O (centres undefined),65,53,i,93,i,i,63
COc1ccc(C(=O)/C=C/c2ccc(OCc3ccccc3)cc2)cc1CSCC(=O)O,i,i,i,i,i,i,nt
O=C(/C=C/c1ccccc1Cl)c1ccc(O)cc1,i,i,i,i,i,i,nt
CCc1nc(N)c(C#N)c(-c2ccc(F)cc2)c1C,i,i,i,i,i,i,nt
COc1ccccc1N1CCN(c2ccc3ccccc3n2)CC1,i,i,i,i,i,i,nt
COc1ccc(C(=O)OCC(=O)N2CCCC2=O)c(OC)c1,i,i,i,i,i,i,nt
CCOC(=O)c1ccc(N2N=C(C)/C(=C/C=C/c3ccco3)C2=O)cc1,i,i,i,i,i,i,nt
O=C(N/N=C/c1ccc(Cl)c([N+](=O)[O-])c1)c1cc(-c2ccc3c4c(cccc24)CC3)n[nH]1,i,111.5,i,i,64.0,i,55.4
C[C@@H]1CN([C@H](C)CO)C(=O)CCCn2nncc2CO[C@@H]1CN(C)C(=O)Nc1ccnc(N2CCOCC2)c1,nt,i,i,i,i,i,nt
CCC(C)Sc1ccc(-c2nc3ccccn3c2NCc2ccccc2)cc1OC (centres undefined),i,93,i,i,i,i,97
SMILES,TRPM1 prom inh,Peg3 prom inh-1,EBV LMP1 NFkB,Shn3 inh set2,TWEAK-Fn14 inh,TROY NFkB inh,Peg3 prom inh-2
CC1(C(=O)NS(=O)(=O)c2cccs2)CCN1C(=O)CC1CCCC1 (centres undefined),nt,i,nt,i,i,i,nt
N=c1n(CCN2CCCC2)c2ccccc2n1CC(O)c1ccc(Cl)c(Cl)c1 (centres undefined),99.3,114.8,i,i,i,i,98.5
O=C(CCN1C(=O)/C(=C/c2cccs2)SC1=S)N1CCCCC1,i,112.1,i,i,i,i,91.6
C=CCN(C(=O)c1csnn1)C(C(=O)NC1CCCC1)c1ccccc1 (centres undefined),i,i,i,i,i,i,nt
CC(Sc1n[nH]c(N)n1)C(=O)C12CC3CC(CC(C3)C1)C2 (centres undefined),i,i,i,i,i,i,nt
CN(C)CCNC(=O)c1sc2nc(-c3ccccc3)cc(C(F)(F)F)c2c1N,i,61.0,i,i,i,i,70.4

# Screens: PubChem, several laboratories
